VACV mCherry inh: qHTS for Stage-Specific Inhibitors of Vaccinia Orthopoxvirus: mCherry Reporter Primary qHTS | Vaccinia virus mCherry reporter infection, fluorescence | Potency, µM (series often up to 36.5 µM), usual class: inhibitors | hit rate 0.63% among 310,000; calls by dose curve; tested in A549 cells; further: nearly all actives have a fitted effect of over 35% in size
FMDV inh: High Throughput Screening for Foot and Mouth Disease Virus Antivirals | AID 1159524, 2015 | Potency, µM (doses to about 57.9 µM), hits mostly inhibitors | hit rate 1.2% among 410,000 | FMDV antiviral cell-based qHTS; calls by dose curve; tested in HEK293T cells; further: read-out not given here; nearly all actives have a fitted effect of over 45% in size
Sm TGR block: qHTS Assay for the Inhibitors of Schistosoma Mansoni Peroxiredoxins. Schistosoma mansoni thioredoxin glutathione reductase (TGR), Q962Y6. purified TGR, DTNB reduction, TNB absorbance 405 nm. Potency, µM (doses to about 114 µM), actives largely listed as inhibitors. hit rate 3% among 360,000; active means well fitted inhibition curve with a large enough effect; inconclusive means small, poorly fitted or top-dose-only effect; inactive means no such curve, though single readings can be large or run the other way; further: nearly all actives have a fitted effect of over 60% in size
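First, TGR (20 nM dispensed) and NADPH were mixed with compound. Second, a 15 min room-temperature incubation followed. Third, further NADPH and then DTNB were added to start the reaction. Finally, TNB absorbance was monitored kinetically.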
LASV entry inh: qHTS for Inhibitors of binding or entry into cells for Lassa Virus; Lassa virus pseudotype entry inhibition, cell reporter; Potency, µM (titrated, usually from 37.9 µM), usual class: inhibitors; hit rate 1.2% among 300,000; calls by dose curve; tested in HEK293 cells; further: nearly all actives have a fitted effect of over 50% in size
MARV entry inh: qHTS for inhibitors of binding or entry into cells for Marburg Virus; Potency, µM (titrated, usually from 37.8 µM), usual class: inhibitors; hit rate 1.8% among 300,000; Marburg virus pseudotyped entry inhibition, cell reporter; calls by dose curve; tested in HEK293 cells
VACV Venus inh: qHTS for Stage-Specific Inhibitors of Vaccinia Orthopoxvirus: Venus Reporter Primary qHTS; Vaccinia virus Venus reporter expression, fluorescence; Potency, µM (titrated, usually from 36.5 µM), most hits filed as inhibitors; hit rate 0.46% among 330,000; AID 720580, 2013; calls by dose curve; tested in A549 cells; further: nearly all actives have a fitted effect of over 30% in size
A number is an active result; n = inactive; u = inconclusive; x = no result given; [ ] = remark or other dose. In the library only some 5.4% were active in any assay of this set; here they are far more common.

SMILES | VACV mCherry inh | FMDV inh | Sm TGR block | LASV entry inh | MARV entry inh | VACV Venus inh
Cc1ccc(-c2nc3n(n2)C(c2ccccc2Cl)C=C(c2ccc(Cl)cc2)N3)cc1 (centres undefined) | n | n | n | n | n | n
O=C(c1ccc2c(c1)OCO2)N(Cc1cccs1)C1(C(=O)NC2CCCCC2)CCCCC1 | 15.8µM | u | n | u | 8.91µM | u
CCCC(=O)N1CCN(c2nc(CC(C)C)c3c(c2C#N)CCC3)CC1 | n | u | n | 13µM | u | n
Cc1ccc(-c2cc(C(=O)Nc3nccs3)c3ccccc3n2)c(C)c1 | n | u | n | u | u | n
O=c1c2cc(N3CCOCC3)ccc2[nH]c(=S)n1CCCN1CCCCCC1 | x | n | u | n | 18µM | x
COc1ccccc1N1CCN(c2nc3ccccc3n3cnnc23)CC1 | n | n | n | x | n | n
N#C/C(=C/c1ccc(N2CCCCCC2)o1)c1ccc(F)cc1 | n | n | x | u | 10µM | n
Cc1oc(C(=O)O)cc1CSCc1cc(C(=O)O)c(C)o1 | x | n | 44.7µM | n | n | n
CCc1ccc(NCc2cc3cc4c(cc3n(CC(=O)Nc3ccccc3C)c2=O)OCCO4)cc1 | n | n | n | n | x | n
Cc1[nH]c2ccc(-c3nnc(SCC(=O)c4ccccc4F)o3)cc2c1C | n | n | n | 8.9µM | u | n
Cn1nnc2c(NCc3ccc(Cl)cc3)ncnc21 | u | n | n | n | x | n
COc1ccc(C(=O)/C=C/C(=O)N(CC(=O)NC2CCCCC2)Cc2ccc(F)cc2)c(O)c1 | n | 7.1µM | 3.5µM | u | u | n
COc1ccc(C2CC(=O)c3c([nH]c(C(=O)OCCOc4ccccc4)c3C)C2)cc1OC (centres undefined) | n | u | n | n | u | n
COc1ccc(NC(=S)NC(=O)Cc2ccccc2)c(OC)c1 | n | n | 10µM | n | n | n
O=c1c2c3c(sc2n(CCN2CCCCC2)c(=O)n1Cc1ccco1)CCCCC3 | x | n | n | n | 16µM | x
Cc1cc2nc(-c3ccc(OCc4ccccc4F)cc3)cc(C(F)(F)F)n2n1 | n | n | n | n | n | n
COc1cccc(C(Nc2ccccn2)c2oc(CO)cc(=O)c2O)c1 (centres undefined) | x | n | 3.16µM | n | n | x
CCOC(=O)CC(c1ccc(N)cc1)n1c(C)ccc1C (centres undefined) | n | n | u | n | u | n
CCOc1ccccc1N1C(=O)CC(Sc2n[nH]c(-c3ccccc3)n2)C1=O (centres undefined) | n | u | 0.56µM | n | n | n
O=C(CSc1ncccc1C(=O)Oc1ccccc1Cl)Nc1ccccc1Cl | n[7.34 µM] | n | n | u | x | n[7.34 µM]
O=C(O)C1Nc2c(Cl)cc(Cl)c(Cl)c2C2C=CCC12 (centres undefined) | x | n | x | x | x | x
Cn1c(=O)c(Cc2ccccc2)c(O)c2ccccc21 | x | n | n | n | n | x
CCN(CC)C(=O)[C@H]1C[C@H](CC(=O)NC/C=C(\C)CCC=C(C)C)C(=O)N2CCc3c([nH]c4cc(-c5ccco5)ccc34)[C@]12C | u | n | x | x | x | 12.6µM
N#C/C(=C\c1ccc(N2CCOCC2)o1)c1ccccc1 | n | x | 1.1µM | u | u | n
C=CCC[C@H](Cc1ccc(F)cc1)C(=O)OC[C@H](Cc1c[nH]c2ccccc12)NC(=O)[C@H](CC=C)CC(=O)N[C@H](CO)Cc1ccccc1 | n | n | x | x | x | u
SMILES | VACV mCherry inh | FMDV inh | Sm TGR block | LASV entry inh | MARV entry inh | VACV Venus inh
O=Cc1ccc(-c2ccc(F)cc2)o1 | n | n | n | n | n | n
c1ccc(Oc2cccc(OCCCCN3CCCC3)c2)cc1 | x | n | n | n | 21µM | x
CC(=O)N1[C@H](Cc2ccccc2)C=C[C@]1(C)C(=O)NCc1ccc(C)o1 | n | n | 8.9µM | n | n | n
COc1ccc(N2CCCC2)c(NC(=O)COc2ccccc2)c1 | u | n | n | n | u | n
Clc1ccc2nc(C3CCN(Cc4ccccc4)CC3)[nH]c2c1 | n | n | n | u | u | n
O=C(c1cccs1)N1C[C@@H](O)[C@@H](n2cc(C3CC3)nn2)C[C@@H]1c1ccccc1 | x | x | x | n | x | x
CCN(c1ccccc1)S(=O)(=O)c1ccc(C(=O)NC2CCN(Cc3ccccc3)CC2)cc1 | u | u | x | u | 0.708µM | u
Cc1cccc(N2CCN(C(=O)CCC(=O)N3CC(C)Oc4ccc(C)cc43)CC2C)c1 (centres undefined) | u | 28µM | n | x | x | u
O=C(CCl)Nc1cc(S(=O)(=O)N2CCCCCC2)ccc1Cl | u | u | 16µM | u | u | u
CCOC(=O)c1ccc(CC(=O)c2oc3cc(O)ccc3c2C)o1 | n | x | 28µM | n | n | n
O=C(COc1ccccc1)Nc1nc(-c2ccncc2)cs1 | n | 28µM | n | n | u | n
O=C(Nc1ccc2ccccc2c1)c1cc(F)c(F)cc1Cl | n | n | n | u | 7.08µM | n
CCOC(=O)c1c(C)[nH]c(C)c1S(=O)(=O)N1CCCC(C(=O)N2CCN(c3cc(C)ccc3C)CC2)C1 (centres undefined) | n | u | n | n | x | n
COc1ccc(Nc2cc(C(=O)NCCCN(C)C3CCCCC3)c3ccccc3n2)cc1 | n | n | n | u | 10µM | n
CCc1cccc(C)c1NC(=O)CSc1nc2ccccc2nc1Cc1ccccc1 | n | n | n | n | x | n
CSc1ncccc1C(=O)NCCN1Cc2ccccc2OC(c2ccccc2F)C1 (centres undefined) | n | n | x | x | x | n
COc1ccc(C(=O)c2cn(CC(=O)Nc3ccc4c(c3)OCCO4)c3ccc(OC)cc3c2=O)cc1 | n | n | n | n | n | n
Cc1cc2c(c(=O)n1Cc1cccnc1)C(c1cccs1)C(C#N)=C(N)O2 (centres undefined) | n | n | 10µM | n | n | n
CC(=O)Nc1ccc2nc(NC(=O)c3cccs3)sc2c1 | n | n | n | u | u | n
O=C(O)c1cccc(N2C(=O)c3cc([N+](=O)[O-])cc4cc([N+](=O)[O-])cc(c34)C2=O)c1 | x | 35µM | 2µM | x | x | x
NC(=O)c1nsc(C(=O)N(c2cccc(F)c2)C(C(=O)NCC2CCCO2)c2c[nH]c3ccccc23)c1N (centres undefined) | n | n | 17.8µM | u | u | n
O=C(Nc1nc(-c2ccccc2)c(-c2ccccc2)s1)c1ccc(S(=O)(=O)N(CCCl)CCCl)cc1 | n | n | n | 5.01µM | u | n
O=C(CN(c1ccc(Br)cc1)S(=O)(=O)c1ccc(Cl)c([N+](=O)[O-])c1)NCCc1ccccc1 | n | n | x | n | u | n
O=C(/C=C/c1ccco1)NC(=S)Nc1ccc(C(=O)O)cc1 | n | n | 7.1µM | n | n | n
CC(C)(C)OC(=O)NCCCCCNC(=O)c1nc[nH]c1C(=O)N1CCc2ccccc2C1 | n | u | x | x | x | n
Cc1ccc(Sc2cc(C(=O)NCCN(C)C)c3ccccc3n2)cc1 | x | n | n | x | x | x
NN1C(=O)/C(=C\c2ccco2)SC1=S | n[7.34 µM] | n | 11µM | n | n | n[7.34 µM]

From PubChem BioAssay
